A short description of assay [1]: binders of probe aFSTL3 on microarray, primary screen, stem cell growth factor project, biochemical, small-molecule microarray, fluorescence 635/667 (AID 1064).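 Also: measures binding of the biotinylated anti-FSTL3 antibody to printed compounds.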 To be noted: higher = more signal.
Assay [2] can be described thus: binders from COS7 lysate, DM2A8 probe, primary screen, torsin A project, cell lysate, small-molecule microarray, fluorescence 635/667 (AID 1065). To be noted: higher = more signal, COS7 lysate expressing mutant human TOR1A.
Assay [3] is described as follows: binders of probe aFGF2 on microarray, primary screen, stem cell growth factor project, biochemical, small-molecule microarray, fluorescence 635/667 (AID 1067).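 Also: measures binding of biotinylated aFGF2 protein to printed compounds on slides; z-score merges feature fluorescence and signal-to-noise across triplicate slides.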 To be noted: higher = more signal.
Assay [4] can be described thus: binders of probe aFGF10 on microarray, primary screen, stem cell growth factor project, biochemical, small-molecule microarray, fluorescence 635/667 (AID 1071).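 Also: score merges 667 nm spot intensity and signal to noise from triplicate slides.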 To be noted: higher = more signal.
The target in assay [5] is Neurogenic locus notch homolog protein 2 (Homo sapiens) (UniProt Q04721). As to the kind of experiment: Notch2 binders on small-molecule microarrays, primary screen, biochemical, small-molecule microarray, 635 nm fluorescence, stem cell growth factors (AID 1073). To be noted: Notch2 binding, higher = more signal.
Chain of Neurogenic locus notch homolog protein 2 (Homo sapiens) (Q04721 whole entry, looked up, canonical isoform): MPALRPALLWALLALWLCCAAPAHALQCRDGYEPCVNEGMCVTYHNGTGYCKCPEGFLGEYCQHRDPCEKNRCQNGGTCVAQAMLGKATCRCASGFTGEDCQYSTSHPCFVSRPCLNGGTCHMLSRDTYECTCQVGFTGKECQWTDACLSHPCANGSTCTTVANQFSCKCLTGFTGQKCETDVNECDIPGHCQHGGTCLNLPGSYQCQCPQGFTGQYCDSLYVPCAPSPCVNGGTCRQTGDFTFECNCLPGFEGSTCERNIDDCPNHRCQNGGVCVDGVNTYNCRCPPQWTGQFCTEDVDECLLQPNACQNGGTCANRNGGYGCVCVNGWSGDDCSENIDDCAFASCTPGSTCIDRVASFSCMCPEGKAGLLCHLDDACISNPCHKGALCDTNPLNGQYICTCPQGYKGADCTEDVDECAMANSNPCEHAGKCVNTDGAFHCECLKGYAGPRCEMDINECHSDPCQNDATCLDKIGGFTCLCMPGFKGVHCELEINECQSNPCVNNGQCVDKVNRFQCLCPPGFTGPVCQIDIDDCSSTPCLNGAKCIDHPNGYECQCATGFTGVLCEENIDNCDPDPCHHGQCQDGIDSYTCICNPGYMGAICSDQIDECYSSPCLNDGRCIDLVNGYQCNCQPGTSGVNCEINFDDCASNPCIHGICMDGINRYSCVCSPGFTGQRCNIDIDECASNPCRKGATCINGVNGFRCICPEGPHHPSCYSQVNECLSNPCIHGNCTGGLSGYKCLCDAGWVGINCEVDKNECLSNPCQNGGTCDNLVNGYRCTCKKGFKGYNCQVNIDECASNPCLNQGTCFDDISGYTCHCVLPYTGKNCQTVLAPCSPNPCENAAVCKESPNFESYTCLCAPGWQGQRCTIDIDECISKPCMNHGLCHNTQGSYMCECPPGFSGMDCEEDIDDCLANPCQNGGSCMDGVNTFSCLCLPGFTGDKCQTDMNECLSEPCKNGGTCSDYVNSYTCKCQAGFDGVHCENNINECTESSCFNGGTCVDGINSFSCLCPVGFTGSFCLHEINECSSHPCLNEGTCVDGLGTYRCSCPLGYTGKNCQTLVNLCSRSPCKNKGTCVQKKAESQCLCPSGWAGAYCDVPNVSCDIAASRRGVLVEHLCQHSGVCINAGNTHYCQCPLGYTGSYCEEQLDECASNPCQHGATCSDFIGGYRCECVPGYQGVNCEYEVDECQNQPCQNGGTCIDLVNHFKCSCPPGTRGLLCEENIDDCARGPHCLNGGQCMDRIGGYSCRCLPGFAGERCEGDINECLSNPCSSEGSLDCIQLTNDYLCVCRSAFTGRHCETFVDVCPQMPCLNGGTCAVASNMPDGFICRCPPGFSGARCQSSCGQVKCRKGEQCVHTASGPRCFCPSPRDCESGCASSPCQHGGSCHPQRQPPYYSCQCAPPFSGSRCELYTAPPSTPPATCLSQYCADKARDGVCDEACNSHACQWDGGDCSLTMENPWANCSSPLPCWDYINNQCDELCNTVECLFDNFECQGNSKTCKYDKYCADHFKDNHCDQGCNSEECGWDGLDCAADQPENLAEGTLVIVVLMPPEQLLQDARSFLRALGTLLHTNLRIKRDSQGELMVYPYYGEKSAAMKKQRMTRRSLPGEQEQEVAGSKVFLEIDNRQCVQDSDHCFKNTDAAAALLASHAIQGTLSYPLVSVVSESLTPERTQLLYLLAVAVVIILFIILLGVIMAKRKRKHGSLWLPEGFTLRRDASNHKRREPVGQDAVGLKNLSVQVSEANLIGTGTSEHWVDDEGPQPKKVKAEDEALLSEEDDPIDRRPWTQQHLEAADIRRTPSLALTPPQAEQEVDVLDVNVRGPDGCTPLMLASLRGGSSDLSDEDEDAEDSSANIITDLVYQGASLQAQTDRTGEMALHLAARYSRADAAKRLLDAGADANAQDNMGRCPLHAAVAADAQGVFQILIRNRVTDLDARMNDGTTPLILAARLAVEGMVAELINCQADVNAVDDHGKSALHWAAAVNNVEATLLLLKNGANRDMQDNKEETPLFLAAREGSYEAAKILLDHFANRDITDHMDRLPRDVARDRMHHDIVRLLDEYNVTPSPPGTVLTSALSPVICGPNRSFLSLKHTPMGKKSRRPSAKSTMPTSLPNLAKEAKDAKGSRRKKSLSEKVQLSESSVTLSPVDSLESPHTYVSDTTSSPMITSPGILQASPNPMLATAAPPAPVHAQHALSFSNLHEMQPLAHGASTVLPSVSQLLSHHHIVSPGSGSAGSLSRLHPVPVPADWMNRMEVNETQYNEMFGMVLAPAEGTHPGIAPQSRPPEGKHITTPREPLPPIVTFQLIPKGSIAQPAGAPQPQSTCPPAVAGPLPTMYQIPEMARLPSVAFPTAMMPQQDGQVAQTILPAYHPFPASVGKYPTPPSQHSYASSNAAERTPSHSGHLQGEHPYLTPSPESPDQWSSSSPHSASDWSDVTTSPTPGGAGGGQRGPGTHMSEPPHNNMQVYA
The target in assay [6] is Pro-neuregulin-1, membrane-bound isoform (Homo sapiens) (UniProt Q02297). The assay can be described thus: NRG1 binders on small-molecule microarrays, primary screen, psychiatric disease protein project, biochemical, small-molecule microarray, fluorescence 635/667 (AID 1075).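 Also: score combines 667 nm spot fluorescence with signal to noise.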 To be noted: NRG1 binding, 635 nm fluorescence, higher = more signal.
Assay [7] has as its system Neuregulin-1 EGF-like domain. The assay can be described thus: binders of neuregulin-1 EGF-like domain, primary screen, biochemical, small-molecule microarray, 635 nm fluorescence (AID 1081).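 Also: binding of the protein to compounds printed on small-molecule microarray slides.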 To be noted: small-molecule microarray binding, higher = more signal.
Assay [8] is described as follows: FRG1 promoter luciferase signal modulators, primary screen, FRG1 inhibition for FSHD, cell-based, C2C12 myotubes, firefly/Renilla luciferase, luminescence (AID 1084). To be noted: higher = more signal, called active from +8 up or from −8 down.
A short description of assay [9]: binders of probe aFST on microarray, primary screen, stem cell growth factor project, biochemical, small-molecule microarray, fluorescence 635/667 (AID 1086).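 Also: score merges 667 nm fluorescence with signal-to-noise of each printed compound spot.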 To be noted: higher = more signal.
A short description of assay [10]: binders of probe aHhip on microarray, primary screen, stem cell growth factor project, biochemical, small-molecule microarray, fluorescence 635/667 (AID 1087).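 Also: score merges spot fluorescence at 667nm with spot signal to noise ratio.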 To be noted: higher = more signal.
The test system of assay [11] is PRMT1 (protein arginine N-methyltransferase 1). The assay can be described thus: PRMT1 binders on small-molecule microarrays, primary screen, biochemical, small-molecule microarray, 635 nm fluorescence (AID 1088).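 Also: binding of Prmt1 protein to compounds spotted on small-molecule microarray slides.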 To be noted: small-molecule microarray binding, higher = more signal.
Assay [12] is described as follows: yeast growth modulation, basal conditions, primary screen, YJM789 clinical isolate, OD600, 24 h (AID 1089).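 Also: growth of clinical yeast isolate S. cerevisiae YJM 789 seeded 1000 cells per well; test concentration not given here.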 To be noted: S. cerevisiae YJM789 growth, higher = more signal, called active from +8 up or from −8 down.
The nature of assay [13]: fission yeast growth modulation, primary screen, strain 972, OD600, 24 h, no modulator (AID 1090).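 Also: basal condition with compound alone and no growth modifier present; test concentration not given here.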 To be noted: S. pombe 972 growth, higher = more signal, called active from +8 up or from −8 down.
Assay [14] can be described thus: S. cerevisiae growth modulation with rapamycin, primary screen, strain BY4716, OD600, 96 h (AID 1091). Also: test concentration not given here. To be noted: higher = more signal, called active from +8 up or from −8 down.
The target of assay [15] is Torsin-1A-interacting protein 2 (Homo sapiens) (UniProt Q8NFQ8). The assay can be described thus: LULL1 binders on small-molecule microarray, primary screen, cell lysate, human LULL1 lysate, 635/667 nm fluorescence (AID 1092).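 Also: probe is lysate of COS7 cells overexpressing human LULL1; score merges per-feature 667 nm fluorescence with signal-to-noise.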 To be noted: hLULL1 lysate binding, 635 nm fluorescence, higher = more signal.
The nature of assay [16]: E. coli growth modulation, two-sided OD650, primary screen, E. coli filamentation project, strain DRC41, 24 h (AID 1093).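 Also: MC1000 strain lacking acrAB efflux and sulA so SOS filamentation is blocked; test concentration not given here.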 To be noted: OD650, 24 h, higher = more signal, called active from +8 up or from −8 down.
The nature of assay [17]: small-molecule microarray binders of probe aLefty2, primary screen, biochemical, biotinylated probe, 635/667 nm fluorescence (AID 1094).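 Also: score merges spot fluorescence near 667 nm with spot signal-to-noise ratio.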 To be noted: higher = more signal.
Assay [18] deals with Noggin (protein binding on small-molecule microarray). As to the kind of experiment: Noggin binders on small-molecule microarray, primary screen, biochemical, 635/667 nm fluorescence (AID 1095).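 Also: score merges 667 nm feature fluorescence with signal to noise over triplicate slides.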 To be noted: 635 nm fluorescence, higher = more signal.
Assay [19] concerns the target Neurogenic locus notch homolog protein 3 (Homo sapiens) (UniProt Q9UM47). The assay can be described thus: NOTCH3 binders on small-molecule microarray, primary screen, biochemical, 635/667 nm fluorescence (AID 1096). To be noted: NOTCH3 binding, 635 nm fluorescence, higher = more signal.
A short description of assay [20]: small-molecule microarray binders of probe aEGFR, primary screen, biochemical, biotinylated probe, 635/667 nm fluorescence (AID 1097).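 Also: probe is a biotinylated anti-EGFR antibody binding compounds printed on slides; score combines fluorescence near 667 nm and signal to noise of each spot.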 To be noted: higher = more signal.

Activity calls are given as the source filed them.

For five molecules, composite z-score and z-score results are on record in PubChem BioAssay.

Chain of Neurogenic locus notch homolog protein 3 (Homo sapiens) (Q9UM47 whole entry, looked up): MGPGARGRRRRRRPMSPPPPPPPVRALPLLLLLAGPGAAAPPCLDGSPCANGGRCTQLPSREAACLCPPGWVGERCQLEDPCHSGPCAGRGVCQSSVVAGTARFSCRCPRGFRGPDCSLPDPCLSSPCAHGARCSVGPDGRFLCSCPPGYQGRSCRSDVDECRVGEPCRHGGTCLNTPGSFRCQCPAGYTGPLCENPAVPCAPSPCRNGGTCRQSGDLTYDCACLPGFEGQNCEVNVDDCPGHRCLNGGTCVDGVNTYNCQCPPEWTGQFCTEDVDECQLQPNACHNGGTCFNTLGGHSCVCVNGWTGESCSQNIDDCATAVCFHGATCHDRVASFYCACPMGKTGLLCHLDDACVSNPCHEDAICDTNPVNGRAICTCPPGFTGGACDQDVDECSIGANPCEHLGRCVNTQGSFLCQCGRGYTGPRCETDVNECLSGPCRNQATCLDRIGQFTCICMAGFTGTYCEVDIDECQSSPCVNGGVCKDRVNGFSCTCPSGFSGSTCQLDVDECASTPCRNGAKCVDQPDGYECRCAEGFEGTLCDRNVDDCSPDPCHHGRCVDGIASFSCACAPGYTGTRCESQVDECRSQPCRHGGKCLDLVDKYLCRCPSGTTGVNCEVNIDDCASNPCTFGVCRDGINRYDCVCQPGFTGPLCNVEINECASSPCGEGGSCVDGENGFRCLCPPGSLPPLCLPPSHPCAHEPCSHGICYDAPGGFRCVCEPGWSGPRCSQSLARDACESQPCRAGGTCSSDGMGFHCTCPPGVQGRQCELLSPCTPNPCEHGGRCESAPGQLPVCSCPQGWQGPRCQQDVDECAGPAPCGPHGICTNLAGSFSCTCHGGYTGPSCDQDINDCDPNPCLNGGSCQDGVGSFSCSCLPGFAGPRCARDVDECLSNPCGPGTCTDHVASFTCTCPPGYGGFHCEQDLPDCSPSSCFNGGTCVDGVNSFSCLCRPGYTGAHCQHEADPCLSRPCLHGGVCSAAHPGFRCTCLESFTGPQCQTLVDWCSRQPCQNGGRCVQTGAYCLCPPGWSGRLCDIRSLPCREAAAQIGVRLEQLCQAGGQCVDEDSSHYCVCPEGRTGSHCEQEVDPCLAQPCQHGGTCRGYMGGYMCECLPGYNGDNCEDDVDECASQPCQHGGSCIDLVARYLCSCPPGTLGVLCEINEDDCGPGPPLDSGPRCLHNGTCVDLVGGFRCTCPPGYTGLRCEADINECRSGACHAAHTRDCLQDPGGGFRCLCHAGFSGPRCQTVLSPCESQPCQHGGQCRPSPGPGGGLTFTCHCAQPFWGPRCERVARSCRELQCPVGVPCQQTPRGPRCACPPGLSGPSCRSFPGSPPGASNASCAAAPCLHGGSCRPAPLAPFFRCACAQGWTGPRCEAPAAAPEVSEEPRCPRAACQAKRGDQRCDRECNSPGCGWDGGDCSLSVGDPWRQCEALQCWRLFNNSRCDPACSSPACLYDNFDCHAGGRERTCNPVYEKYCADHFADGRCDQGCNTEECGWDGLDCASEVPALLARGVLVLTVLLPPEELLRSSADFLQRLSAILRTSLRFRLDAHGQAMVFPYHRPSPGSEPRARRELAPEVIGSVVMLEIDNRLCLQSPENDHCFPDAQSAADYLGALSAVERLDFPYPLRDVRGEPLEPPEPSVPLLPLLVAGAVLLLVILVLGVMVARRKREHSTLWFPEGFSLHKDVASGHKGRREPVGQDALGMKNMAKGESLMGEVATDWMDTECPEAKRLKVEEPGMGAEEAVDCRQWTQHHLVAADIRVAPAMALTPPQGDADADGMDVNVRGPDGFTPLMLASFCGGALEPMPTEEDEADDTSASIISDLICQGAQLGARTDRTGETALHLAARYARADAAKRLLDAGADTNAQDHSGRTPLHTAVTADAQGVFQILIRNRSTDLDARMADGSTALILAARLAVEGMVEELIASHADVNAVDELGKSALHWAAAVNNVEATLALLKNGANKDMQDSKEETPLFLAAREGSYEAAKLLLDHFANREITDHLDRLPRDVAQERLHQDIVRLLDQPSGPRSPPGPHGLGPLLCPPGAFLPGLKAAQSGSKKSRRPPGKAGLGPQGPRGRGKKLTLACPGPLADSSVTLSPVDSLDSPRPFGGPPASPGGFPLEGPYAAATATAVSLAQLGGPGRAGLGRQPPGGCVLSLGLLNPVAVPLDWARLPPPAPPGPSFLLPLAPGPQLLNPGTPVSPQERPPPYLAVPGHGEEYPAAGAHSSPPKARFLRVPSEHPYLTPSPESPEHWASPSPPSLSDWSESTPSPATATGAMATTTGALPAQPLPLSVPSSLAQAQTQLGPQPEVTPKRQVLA

As to `COc1ccc([Si](C)(C)[C@@H]2[C@@H](CCO)O[C@]3(C(=O)N(Cc4cccc(N5CCCCC5=O)c4)c4ccccc43)[C@H]2C)cc1`, the composite z-score is -0.191 in [1]; 0.692 in assay [2]; -0.134 in [3]; 0.877 in assay [4]; 0.869 in assay [5]; 1.06 in assay [6]. Besides, the composite z-score in [7] was 0.967; in assay [9], 0.263; in [10], -0.0618; in [11], 1.56; in [15], 2.54; in assay [17], -0.0915. Also, the composite z-score was 1.22 in assay [18], 1.09 in assay [19] and -0.0442 in [20]. Besides, the z-score was -3.27 (inactive) in assay [8]; 2.34 (inactive) in assay [12]; -0.486 (inactive) in assay [13]; 5.16 (inactive) in assay [14]; -0.0838 (inactive) in assay [16].
Take `Cc1ccc(N2C(=O)c3ccccc3[C@@H](C(=O)NCC(C)C)[C@@H]2c2ccc(CO)cc2)nc1`: the composite z-score in assay [1] is 0.341; in assay [2] it was -0.751; in [3], -0.161; in assay [4], -0.494; in [5], -1.07; in [6], -0.265. The composite z-score is 0.346 in assay [7]; -0.473 in assay [9]; -0.0645 in assay [10]; 0.137 in assay [11]; 2.32 in [15]; -0.186 in assay [17]. In addition, the composite z-score in assay [18] is -0.479; in [19], -1.03; in assay [20], -0.298. The z-score was -0.788 (inactive) in assay [8]; 0.229 (inactive) in [12]; 0.0994 (inactive) in [13]; -0.456 (inactive) in assay [14]; 0.409 (inactive) in [16].
With `COc1ccccc1CN1C(=O)c2ccccc2[C@](Cc2ccccc2I)(C(=O)NCc2ccccc2)[C@@H]1c1ccc(CO)cc1`, the composite z-score was 0.317 in [1]; 1.33 in assay [2]; -0.0614 in assay [3]; 0.197 in assay [4]; 0.106 in assay [5]; 0.923 in [6]. The composite z-score is 0.535 in assay [7]; 0.182 in [9]; 0.154 in assay [10]; 1.02 in assay [11]; 2.22 in [15]; 0.0023 in [17]. Further, the composite z-score was -0.373 in assay [18], -0.418 in assay [19] and -0.0432 in [20]. The z-score in assay [8] was -1.13 (inactive); in [12] it was -0.295 (inactive); in assay [13] it was -0.127 (inactive); in assay [14], -0.694 (inactive); in assay [16], 0.106 (inactive).
For `O=C1O[C@@H](c2ccccc2)[C@@H](c2ccccc2)N2[C@@H](c3ccc(O)cc3)[C@]3(C(=O)Nc4ccc(C#CCCO)cc43)[C@@H](C(=O)O)[C@H]12`, the composite z-score in [1] came to 3.16; in assay [2], 0.489; in assay [3], 0.548; in [4], 0.306; in assay [5] it was 0.725; in [6] it was 1.91. The composite z-score in assay [7] is 1.07; in assay [9] it was 2.44; in assay [10], 1.69; in assay [11] it was 1.57; in assay [15], 2.79; in assay [17] it was 1.55. Also, the composite z-score in [18] is -0.222; in assay [19], 0.314; in assay [20] it was 1.07. Further, the z-score was -0.55 (inactive) in assay [8]; 0.414 (inactive) in assay [12]; -0.571 (inactive) in assay [13]; -0.265 (inactive) in assay [14]; 0.7 (inactive) in assay [16].
In the case of `Cc1ccc(S(=O)(=O)N2CC(C(=O)O)=CCC2c2ccccc2)cc1` (stereo not given), the composite z-score was 0.578 in [1]; -0.0007 in assay [2]; -0.0128 in assay [3]; 0.118 in assay [4]; -0.0631 in [5]; -0.0288 in [6]. The composite z-score was -0.11 in [7]; -0.513 in [9]; -0.204 in assay [10]; 0.461 in [11]; 2.89 in [15]; 0.431 in assay [17]. Further, the composite z-score is -1.22 in assay [18], -0.231 in assay [19] and 0.254 in assay [20]. The z-score is -1.03 (inactive) in [8]; -0.224 (inactive) in assay [12]; 1.29 (inactive) in assay [13]; -0.0893 (inactive) in assay [14]; -1.11 (inactive) in assay [16].
